FLuc inh – Firefly luciferase inhibition profiling of diverse chemical library using quantitative high-throughput screening. purified P. pyralis luciferase, luminescence, biochemical. 76,000 compounds, 2.5% hits. Potency, µM (doses to about 115 µM), usual class: inhibitors. Luciferin 4-monooxygenase (Photinus pyralis), P08659; further: nearly all actives have a fitted effect of over 65% in size
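Luminescence read by CCD imager after adding enzyme (10nM final) to wells holding compound, titrated in qHTS. Substrates 10uM each D-luciferin and ATP; buffer 50mM Tris acetate pH 7.5, 10mM Mg acetate, Tween-20, BSA.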
hNpr1 antagonist – Natriuretic polypeptide receptor (hNpr1) antagonism - Primary qHTS | Potency, µM (doses to about 46.3 µM), for inactives: top-dose activity change, negative = inhibition, actives largely listed as inhibitors | Atrial natriuretic peptide receptor 1 (Homo sapiens), P16066 | 76,000 compounds, 1.6% hits | HEK293 hNpr1 GloSensor cGMP, ANP-stimulated luminescence; calls by dose curve; further: nearly all actives have a fitted effect of over 60% in size
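HEK293 cells stably expressing human Npr1 and cGMP GloSensor pGS-40F, loaded 2 h with 2% GloSensor reagent, given compound 30 min at room temperature. Luminescence read before and 20 min after 0.1 nM hNppA.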
GPT2 inhibitor – Primary qHTS assay for inhibitors of Glutamate pyruvate transaminase 2 (GPT2). Alanine aminotransferase 2 (Homo sapiens), Q8TD30. Recombinant GPT2, coupled pyruvate oxidase/HRP Amplex Red fluorescence. Potency, µM (doses to about 57.7 µM), inactives show top-dose activity change, negative = inhibition, most hits filed as inhibitors. 100,000 compounds, 0.25% hits; further: nearly all actives have a fitted effect of over 60% in size
Target sequence (Q8TD30 whole entry, looked up): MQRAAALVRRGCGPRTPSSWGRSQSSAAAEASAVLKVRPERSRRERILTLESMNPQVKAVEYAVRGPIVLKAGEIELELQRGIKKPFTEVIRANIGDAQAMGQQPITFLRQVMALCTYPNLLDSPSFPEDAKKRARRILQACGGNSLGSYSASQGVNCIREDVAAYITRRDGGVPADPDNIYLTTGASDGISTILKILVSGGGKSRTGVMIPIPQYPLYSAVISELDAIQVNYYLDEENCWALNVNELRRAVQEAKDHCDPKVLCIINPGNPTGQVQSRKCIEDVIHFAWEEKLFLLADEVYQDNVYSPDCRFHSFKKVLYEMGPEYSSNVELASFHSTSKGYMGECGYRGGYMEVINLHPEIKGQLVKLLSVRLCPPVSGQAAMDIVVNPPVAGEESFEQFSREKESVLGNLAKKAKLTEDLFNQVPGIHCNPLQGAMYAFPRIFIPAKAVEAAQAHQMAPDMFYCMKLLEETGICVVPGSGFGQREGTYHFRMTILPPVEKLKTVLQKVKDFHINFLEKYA
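Recombinant GPT2 (10ng/uL) with 250uM a-KG and 2mM L-alanine, 30 min at room temperature, in HEPES pH 7.5 buffer. Pyruvate detected by pyruvate oxidase/HRP/Amplex Red fluorescence after 30 min in the dark; AOA (50uM) as positive control.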
NIH3T3 tox – Cytotoxic Profiling in NIH 3T3 Cell Line of Diverse Libraries Using Quantitative High-Throughput Screening; NIH 3T3 viability, CellTiter-Glo ATP luminescence, 48-72 h; Potency, µM (titrated, usually from 96.7 µM), without a hit: at the top dose activity change, negative = cytotoxicity, usual class: inhibitors; 94,000 compounds, 4.3% hits; further: nearly all actives have a fitted effect of over 55% in size
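Cells were seeded at 400 per well, treated with pin-transferred compound, and kept 48 or 72 hr at 37 °C before CellTiter-Glo addition and luminescence imaging of cellular ATP.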
HEK293 tox – Cytotoxic Profiling in HEK 293 Cell Line of Diverse Libraries Using Quantitative High-Throughput Screening; Potency, µM (top dose mostly 115 µM), without a hit: at the top dose activity change, negative = cytotoxicity, hits mostly inhibitors; HEK 293 viability, ATP luminescence (CellTiter-Glo), 48-72 h; 94,000 compounds, 6.6% hits; AID 1345083, 2018; further: nearly all actives have a fitted effect of over 60% in size
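HEK 293 seeded at 250 cells/well receive compound via pintool. After 48 or 72 hr at 37 degree Celsius, 5% CO2 and 95% humidity, CellTiter-Glo is dispensed and luminescence read following 10 min at room temperature.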
* marks the source's active call; other numbers are inactive results; i = inactive; ? = inconclusive; . = not tested or not shown; [ ] = another dose, or the depositor's remark. Most compounds without a hit are left out; they make up all but 10% or so of the library. Unless noted, the call rests on the fitted dose curve; in most records, active means well fitted curve in the direction sought with a large enough effect; inconclusive means small, poorly fitted or top-dose-only effect, or another doubt; inactive means no such curve, though single readings can be large; an effect the other way counts as inactive or inconclusive. On the % scale 0 is the no-effect control and ±100 the full control effect; potency means the concentration at half of the fitted maximal effect.

SMILES | FLuc inh | hNpr1 antagonist | GPT2 inhibitor | NIH3T3 tox | HEK293 tox
Cn1nc(C(=O)N2CCC(c3n[nH]c(=O)n3-c3ccccc3)CC2)c2ccccc21 | i | 11% | i | ? | -28%
CCOCCNC(=O)C1CCCN1Cc1cccc(-c2ccc(C)c(Cl)c2)c1 (centres undefined) | . | . | . | 14µM* | ?
COc1ccc(N2C(=O)C3(CCCCC3)C2C(=O)O)cc1 (centres undefined) | i | -1% | i | i | 3%
COc1ccc(-c2cc3c(=O)n(CCNC(=O)c4ccc(OC)c(OC)c4)ccn3n2)cc1 | ? | -23% | i | -9% | ?
CC(C)CCN1CCC(N2CCN(S(=O)(=O)c3ccc(F)c(F)c3)CC2)C1=O (centres undefined) | i | -10% | -9% | -28% | -24%
Cc1ccccc1NC(=O)N1CCC2(CC1)C(=O)N(c1cccc(F)c1)C2c1ccccc1 (centres undefined) | . | . | 4% | ? | ?
Cc1nc(CC(=O)NC2CCCc3c2cnn3-c2ccc(C(C)(C)C)cc2)cs1 (centres undefined) | ? | ? | 0% | ? | ?
O=C1c2cnc(-c3ccc(O)c(F)c3)nc2OCCN1c1ccccc1 | ? | -25%[70.6 µM] | 4%[88.5 µM] | 8.9µM* | 45µM*
COc1cccc(CC(=O)N2CCC3(CC2)NC(=O)N(c2cccc(Cl)c2)N3)c1 | i | -6% | ? | ? | ?
COc1cc2c(CCNC(C)=O)c[nH]c2cc1Cl | . | . | 4% | . | .
Cc1cccc(CC(=O)N2CCCN(S(C)(=O)=O)c3ccccc32)c1 | i | -1% | 2% | 40µM* | -16%
O=C(NCC1CCCCC1)c1ccc2c(c1)N(S(=O)(=O)c1ccccc1)CC2 | i | -5% | i | 40µM* | ?
COCCNC(=O)CNC(=O)c1cccc(-c2ccc(C(F)(F)F)cc2)c1 | . | . | i | ? | ?
CO[C@H]1C(=O)N(C(C)C)[C@H]1C1CCN(C(=O)Cn2nc(C(F)(F)F)cc2C)CC1 | 35µM* | 6% | 2% | i | i
O=C(NCCCc1ccccc1)C1CCCN(c2nccc(Nc3ccccc3F)n2)C1 (centres undefined) | . | . | -2% | 32µM* | ?
COc1ccccc1-c1ccc(CN2CCCCC2C(=O)NC2CC2)cc1 (centres undefined) | . | . | . | ? | 40µM*
COc1ccccc1-c1ccc(CN2CCC(NC(=O)Cc3ccccn3)C2)cc1 (centres undefined) | . | . | i | ? | ?
COC(=O)CCNC(=O)C1c2ccccc2C(=O)N(Cc2ccccc2)C12CCCC2 (centres undefined) | i | 1% | i | 5% | -9%
CC1=NS(=O)(=O)N(C)C=C1C(=O)OCc1noc(-c2ccccc2Cl)n1 | ? | 11µM* | i | ? | ?
Cc1noc(C)c1-c1cc2cc(C(C)C)oc2c(NCc2cccnc2)n1 | i | 2%[70.6 µM] | -24%[88.5 µM] | ? | ?
CN(Cc1ccc(-c2ccccc2)cc1)C(=O)C(C)(C)C | 35µM* | -5%[70.6 µM] | i | ? | 63µM*
CCC1=C(C(=O)OC)C(c2ccccc2F)N2C(CC(=O)NCC3CCCO3)=CSC2=N1 (centres undefined) | i | -19% | i | ? | -4%
Cc1cnc(CC2CCN(C(=O)NC(C)(C)C)CC2)n1Cc1ccc(F)cc1 | i | 3% | -10% | -13% | -9%
Cc1cc(CN2CCc3nc(C(C)C)nc(-c4ccc(Cl)cc4)c3CC2)no1 | . | . | i | ? | ?
CCC(=O)N1CCN(c2nc3c(s2)CC(C(=O)NCc2ccccc2)CC3)CC1 (centres undefined) | i | -1% | i | -26% | ?
SMILES | FLuc inh | hNpr1 antagonist | GPT2 inhibitor | NIH3T3 tox | HEK293 tox
Cc1ccccc1-c1nccc2c(=O)cc(-c3cccnc3)oc12 | i | 4%[70.6 µM] | 0%[88.5 µM] | 25µM* | 112µM*
COc1ccc(CN2CCOc3nc(-c4cc(F)cc(F)c4)ncc3C2=O)cc1 | i | -24%[70.6 µM] | -8%[88.5 µM] | ? | ?
CN(C)c1ccc(-c2ccnc(N[C@H]3CO[C@H]4[C@@H]3OC[C@H]4OC(=O)Nc3cccc(C#N)c3)n2)cc1 | i | ? | i | ? | 14µM*
CC1=NS(=O)(=O)N(Cc2cccc(C)c2)C=C1C(=O)O | i | -2% | 1% | i | 13%
CN(C)C(=O)c1nc(-c2ccc(S(C)(=O)=O)cc2)c2ccccn12 | . | . | 0% | 2% | i
Cc1noc2c(NC(C)C)cc(-c3ccccc3)nc12 | i | 1%[70.6 µM] | 1%[88.5 µM] | ? | ?
COCc1ccc2c(c1)c(OC(C)(C)C(=O)NCc1cnccn1)nn2Cc1ccccc1 | i | 4% | 0% | 40µM* | ?
CCCCc1cc(C[C@H]2CNCC[C@H]2CC(=O)Nc2ccccc2)no1 | i | -9%[70.6 µM] | i | ? | 63µM*
Cc1[nH]cnc1C(=O)N1CCOc2c(O)cc(-c3csc4ccccc34)cc2C1 | i | -18% | 5% | 79µM* | 45µM*
COc1cc(Cl)c(C)cc1NC(=O)CN1C(=O)NC(c2ccc(Cl)cc2)C2=C1COC2=O (centres undefined) | i | -15% | 0% | 18µM* | 16µM*
Cc1nn(-c2ccccc2)c2c1C(C1CC1)N(C1CN(C(=O)c3cccc(Cl)c3)C1)C2=O (centres undefined) | . | . | . | -28% | -23%
O=C(c1ccsc1)N1CC(c2noc(C3CCCN3CC3CC3)n2)C1 (centres undefined) | i | 6% | 5% | i | -13%
Cc1ccc(C(=O)N2CCc3[nH]nc(C(=O)NCCCc4ccccc4)c3C2)cc1C | . | . | 4% | ? | ?
Cc1cc(=O)n(CC(=O)Nc2ccc(F)cc2)c(N2CCc3ccccc3C2)n1 | i | -23% | i | 40µM* | 40µM*
Cc1cc(C)cc(NC(=O)N2[C@@H]3CC[C@H]2CC(NC(=O)c2ccc(F)cc2)C3)c1 (some centres undefined) | i | -6% | 0% | ? | 40µM*
C[C@](N)(Cc1ccc(O)c(O)c1)C(=O)O | . | . | 7.9µM* | . | .
O[C@@H]1C[C@@H](c2nc(-c3ccccc3)no2)N(Cc2ncc[nH]2)C1 | 22µM* | 3%[70.6 µM] | -5%[88.5 µM] | -10%[174 µM] | -8%[172 µM]
N#CC1(c2ccc(-c3cccc(CN4CCOCC4)c3)cc2)CCCC1 | 35µM* | -8% | i | ? | ?

Screening data: PubChem, National Center for Advancing Translational Sciences (NCATS)
